For 40 molecules, Potency results are on record in PubChem BioAssay (NCATS).

Inconclusive results are not listed. Activity calls are given as the source filed them. Calls follow the shape of the dose curve; as a rule, active = well fitted curve in the direction sought with a large enough effect; inconclusive = small, poorly fitted or top-dose-only effect, or another doubt; inactive = no such curve, though single readings can be large; an effect the other way counts as inactive or inconclusive.

Assay [1] in a line: qHTS of pediatric cancer cell lines to identify multiple opportunities for drug repurposing: Confirmatory screen for Rh18 cells (AID 1347125). Also: nearly all actives have a fitted effect of over 55% in size. In short, it runs like this: (§1)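 Cells (500-1,000/well) rested 5 h, then received compounds for 48 h; metabolically active cells were measured by CellTiter-Glo luminescence. Final concentrations spanned up to 46 µM (MIPE, 11-point) or 0.59 nM-46 µM (NPC, 8-point) in primary screens, 11-point in follow-ups.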
(Quantitative high-throughput screening tests each substance at several concentrations.)

Assay [2] is described as follows: qHTS of pediatric cancer cell lines to identify multiple opportunities for drug repurposing: Confirmatory screen for Rh30 cells (AID 1347126). Also: nearly all actives have a fitted effect of over 55% in size. In short, it runs like this:
as §1

Assay [3] can be described thus: qHTS of pediatric cancer cell lines to identify multiple opportunities for drug repurposing: Confirmatory screen for Saos-2 cells (AID 1347127). Also: nearly all actives have a fitted effect of over 60% in size. Conditions: Saos-2 osteosarcoma cell viability. In short, it runs like this:
as §1

Assay [4] in a line: qHTS of pediatric cancer cell lines to identify multiple opportunities for drug repurposing: Confirmatory screen for OHS-50 cells (AID 1347128).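 Also: compound exposure lasted 48 h at 37 degrees C; nearly all actives have a fitted effect of over 55% in size.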 The gist of the method: as §1
For assay [5], the system named is Zika virus NS2B-NS3 protease. Nature of the assay: Primary screen GU AMC qHTS for Zika virus inhibitors (AID 1347154). Also: nearly all actives have a fitted effect of over 70% in size. In short, it runs like this:
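Fluorogenic AMC-substrate cleavage by noncovalent NS2B-NS3 protease complex (25 nM, pH 8.0 Tris buffer with Tween 20) followed for 15 minutes at room temperature (~20% conversion). Percent inhibition from ex340/em450 signal change, fitted by 4-parameter Hill equation.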

For assay [6], the target named is N-terminal Xaa-Pro-Lys N-methyltransferase 1 (Homo sapiens) (UniProt Q9BV86). Nature of the assay: qHTS Assay for Inhibitors of N-terminal methyltransferase 1 (NTMT1): LOPAC validation of the NTMT1 SAHH-coupled ThioGlo3 Assay (AID 1347143).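 Also: SAH from peptide methylation measured as thiol fluorescence via SAHH coupling and ThioGlo3; nearly all actives have a fitted effect of over 70% in size.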 The gist of the method:
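Inhibition of NTMT1 methylation of peptide SPKRIA is followed by converting SAH with SAHH and labelling the released thiol with ThioGlo3. Plates are read at 340/450nm before and 30 min after reagent addition, both at room temperature.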

Assay [7] in a line: qHTS of pediatric cancer cell lines to identify multiple opportunities for drug repurposing: Confirmatory screen for SK-N-SH cells (AID 1347129).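 Also: cells exposed to compound for 48 h before viability read; nearly all actives have a fitted effect of over 60% in size.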 The gist of the method: as §1
In assay [8] the test system is Zika virus NS2B-NS3 protease (unlinked). Put plainly: Optimization of GU AMC qHTS for Zika virus inhibitors: Unlinked NS2B-NS3 protease assay (AID 1347151). Also: nearly all actives have a fitted effect of over 80% in size. The gist of the method:
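Unlinked protease (25 nM final); buffer 10 mM Tris-HCl pH 8.0 + 0.01% Tween 20; AMC substrate; 15 min RT, dark; Δfluorescence normalized to no-inhibitor/no-enzyme controls; 4-parameter Hill fit.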
Potency is read from the fitted curve at half-maximal effect.

N-terminal Xaa-Pro-Lys N-methyltransferase 1 (Homo sapiens), sequence (Q9BV86 whole entry, looked up): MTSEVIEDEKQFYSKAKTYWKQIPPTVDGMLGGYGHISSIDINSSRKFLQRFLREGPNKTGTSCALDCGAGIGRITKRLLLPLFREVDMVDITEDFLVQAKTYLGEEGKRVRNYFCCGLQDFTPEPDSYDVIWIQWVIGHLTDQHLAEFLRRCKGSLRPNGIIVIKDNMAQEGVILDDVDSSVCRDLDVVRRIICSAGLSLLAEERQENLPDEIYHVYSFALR

For `COC(=O)Nc1nc2ccc(C(=O)C3CC3)cc2[nH]1`, the Potency entry in assay [1], in assay [2] and in assay [5] was “inactive” throughout. Also, the Potency in assay [3] and in assay [4] was 1.31 µM (active) in each case.
For `Nc1nc(SCc2ccc([N+](=O)[O-])cc2)c2ncn([C@@H]3O[C@H](CO)C(O)[C@H]3O)c2n1` (stereo not given in full), the Potency result in assay [6] was “inactive”.
Still for that read-out and setting: the entry for `C=C/C(C)=C/[C@@]1(C)SC(=O)C(C)=C1O` is “inactive”; for `C[N+](C)(C)CCOP(=O)(O)OP(=O)([O-])OC[C@H]1O[C@@H](n2ccc(N)nc2=O)[C@H](O)C1O` (stereo not given in full) it is “inactive”.
`CCCSc1ccc2nc(NC(=O)OC)[nH]c2c1`: the Potency in assay [3] was 1.58 µM (active); in assay [4], 2.51 µM (active); in assay [7] it was 6.31 µM (active). Further, the Potency entry in assay [5] was “inactive”.
For `N=c1ccn2c(n1)O[C@H]1C(O)[C@@H](CO)O[C@H]12` (stereo not given in full), in assay [6], the Potency result was “inactive”.
The same measure, in the same setting: the same measure for `CNC(=O)[C@H]1O[C@@H](n2cnc3c(NCc4ccc(N)cc4)ncnc32)[C@H](O)C1O` (stereo not given in full): “inactive”; for `OC[C@H]1O[C@@H](n2cnc3c(NC4CCCC4)ncnc32)[C@H](O)C1O` (stereo not given in full): “inactive”.
With `[O-][n+]1ccccc1SSc1cccc[n+]1[O-]`, the Potency in assay [3] is 1.82 µM (active); in assay [7], 3.23 µM (active). Further, in assay [5], the Potency entry was “inactive”.
As to `O=[N+]([O-])c1ccc(CSc2ncnc3c2ncn3[C@@H]2O[C@H](CO)C(O)[C@H]2O)cc1` (stereo not given in full), the Potency entry in assay [6] is “inactive”.
For `CN[C@H](CC(C)C)C(=O)N[C@H]1C(=O)N[C@@H](CC(N)=O)C(=O)N[C@H]2C(=O)N[C@H]3C(=O)N[C@H](C(=O)N[C@H](C(=O)O)c4cc(O)cc(O)c4-c4cc3ccc4O)[C@H](O)c3ccc(c(Cl)c3)Oc3cc2cc(c3O[C@@H]2O[C@H](CO)[C@@H](O)[C@H](O)[C@H]2O[C@H]2C[C@](C)(N)[C@H](O)[C@H](C)O2)Oc2ccc(cc2Cl)[C@H]1O`, the Potency entry in assay [6] and in assay [8] was “inactive” throughout.
With `O=C(CCc1ccncc1)NNC(=O)N1Cc2ccccc2Oc2ccc(Cl)cc21`, the Potency entry in assay [6] and in assay [8] was “inactive” throughout.
With `NCC1OC(OC2C(O)[C@@H](OC3C(O)C(N)CC(N)C3OC3OC(CO)C(O)C(O)C3N)O[C@@H]2CO)C(N)C(O)C1O` (stereo not given in full), the Potency entry in assay [6] is “inactive”.
As to `CC[C@H]1OC(=O)[C@H](C)C(O[C@H]2C[C@@](C)(OC)[C@@H](O)[C@H](C)O2)[C@H](C)[C@@H](OC2O[C@H](C)C[C@H](N(C)C)[C@H]2O)[C@](C)(O)C[C@@H](C)CN(C)[C@H](C)[C@@H](O)[C@]1(C)O` (stereo not given in full), the Potency entry in assay [6] and in assay [8] was “inactive” each time.
As to `CN(C)c1ccc(C(=C2C=CC(=[N+](C)C)C=C2)c2ccccc2)cc1`, the Potency in assay [1] was 1.04 µM (active); in assay [2], 0.104 µM (active); in assay [3], 0.522 µM (active); in assay [4], 2.61 µM (active); in assay [7] it was 1.32 µM (active). Moreover, in assay [5], the Potency result is “inactive”.
On to `Nc1nc(Cl)nc2c1ncn2[C@@H]1O[C@H](CO)C(O)[C@H]1O` (stereo not given in full), for which the Potency result in assay [6] is “inactive”.
As for `NC(=O)C1=CN(C2OC(COP(=O)(O)OP(=O)(O)OC[C@H]3O[C@@H](n4cnc5c(N)ncnc54)[C@H](OP(=O)(O)O)C3O)C(O)C2O)C=CC1` (stereo not given in full), in assay [6], the Potency result is “inactive”.
Consider `N=C1N=C(N)c2cc3ccccc3cc21`, for which the Potency was 47.9 µM (active) in assay [2], 42.7 µM (active) in assay [4], 38.2 µM (active) in assay [7] and 23.3 µM (active) in assay [5].
Take `Oc1ccccc1O`: the Potency in assay [6] is 44.7 µM (active). Further, in assay [8], the Potency entry was “inactive”.
Regarding `C[C@H](Cc1ccccc1)Nc1ncnc2c1ncn2[C@@H]1O[C@H](CO)C(O)[C@H]1O` (stereo not given in full), the Potency entry in assay [6] is “inactive”.
Consider `C=C[C@H]1CN2CC[C@@H]1C[C@H]2[C@H](O)c1ccnc2ccc(OC)cc12`, for which, in assay [6], the Potency is 56.2 µM (active).
Turning to `Oc1c(Br)cc(Br)c2cccnc12`, the Potency result in assay [1], in assay [4] and in assay [5] was “inactive” throughout.
Take `Nc1ccc([N+](=O)[O-])cc1O`: the Potency entry in assay [1], in assay [2], in assay [4], in assay [7] and in assay [5] was “inactive” throughout.
For `OCC1O[C@H]([S-])C(O)[C@@H](O)[C@@H]1O.[Au+]` (stereo not given in full), in assay [6], the Potency entry was “inactive”.
As for `Nc1nc(Nc2ccccc2)nc2c1ncn2[C@@H]1O[C@H](CO)C(O)[C@H]1O` (stereo not given in full), the Potency in assay [6] is 39.8 µM (active).
Consider `Brc1cc2c(cc1[C@H]1Nc3ccccc3[C@H]3C=CC[C@H]31)OCO2`, for which the Potency result in assay [6] and in assay [8] was “inactive” each time.
On to `CNC(=O)[C@H]1O[C@@H](n2cnc3c(NCc4cccc(I)c4)ncnc32)[C@H](O)C1O` (stereo not given in full), for which the Potency entry in assay [6] was “inactive”.
`COC(=O)c1nc(Cl)c(Cl)nc1N`: the Potency in assay [1] was 20.8 µM (active); in assay [2], 16.5 µM (active); in assay [3], 2.61 µM (active); in assay [4] it was 18.5 µM (active); in assay [7] it was 4.69 µM (active); in assay [5], 10 µM (active).
`CCOC(=O)c1ccccc1O`: the Potency result in assay [4], in assay [7] and in assay [5] was “inactive” each time.
`CNc1ncnc2c1ncn2[C@@H]1O[C@H](CO)C(O)[C@H]1O` (stereo not given in full): in assay [6], the Potency entry is “inactive”.
Turning to `CCCCC#Cc1nc(NC)c2ncn([C@@H]3O[C@H](CO)[C@@H](O)C3O)c2n1` (stereo not given in full), in assay [6], the Potency is 39.8 µM (active).
With `COc1cccc2c1C(=O)c1c(O)c3c(c(O)c1C2=O)C[C@@](O)(C(=O)CO)C[C@@H]3O[C@H]1C[C@H](N)[C@H](O[C@@H]2CCCCO2)[C@H](C)O1`, the values for the Potency in assay [2] and in assay [7] were 5.85 µM (active) and 2.35 µM (active), respectively.
As for `CC(C)(C)NCC(O)COc1nsnc1N1CCOCC1` (stereo not given), the Potency entry in assay [6] was “inactive”.
Take `CC[C@@H](C)[C@H]1O[C@]2(CC[C@@H]1C)C[C@@H]1C[C@@H](C/C=C(\C)[C@@H](O[C@H]3C[C@H](OC)[C@@H](O[C@H]4C[C@H](OC)[C@@H](O)[C@H](C)O4)[C@H](C)O3)[C@@H](C)/C=C/C=C3\CO[C@@H]4[C@H](O)C(C)=C[C@@H](C(=O)O1)[C@]34O)O2`: the Potency entry in assay [6] was “inactive”.
With `Nc1ncnc2c1ncn2[C@@H]1O[C@H](CO)C(O)[C@H]1O` (stereo not given in full), the Potency in assay [6] is 2.24 µM (active).
Turning to `CO/N=C(\C(=O)N[C@@H]1C(=O)N2C(C(=O)O)=C(COC(C)=O)CS[C@H]12)c1csc(N)n1` (stereo in doubt), in assay [6], the Potency result is “inactive”.
Regarding `CC(=O)/C=C1\C(=O)N(C)c2ccccc21`, in assay [6], the Potency is 28.2 µM (active). Moreover, the Potency entry in assay [8] was “inactive”.
Turning to `O=C(CCCCCN1CCN(c2ccccc2-c2ccccc2)CC1)NC1CCCc2ccccc21` (stereo not given), the results for the Potency in assay [6] and in assay [8] were 79.4 µM (active) and 23.8 µM (active), respectively.
The corresponding values for `COCCOc1cc2nc[nH]c(=O)c2cc1OCCOC` are “inactive” and “inactive”.
The corresponding values for `CC[C@H]1OC(=O)[C@H](C)[C@@H](O[C@H]2C[C@@](C)(OC)[C@@H](O)[C@H](C)O2)[C@H](C)[C@@H](O[C@@H]2O[C@H](C)C[C@H](NC)[C@H]2O)[C@](C)(O)C[C@@H](C)CN(C)[C@H](C)[C@@H](O)[C@]1(C)O` are “inactive” and “inactive”.
